# Results filed as inconclusive are left out. Where a call stands in place of a potency, no number is given. Calls of active or inactive are those of the source. Calls follow the shape of the dose curve; as a rule, active = well fitted cell-killing curve with a large enough effect in the repeat runs; inconclusive = weak or mixed curves, or effect the other way; inactive = flat fitted curve, though single readings scatter.
# Test: qHTS assay to identify small molecule antagonists of the estrogen receptor alpha (ER-alpha) signaling pathway using the BG1 cell line in the presence of 0.1 nM 17-beta-estradiol - cell viability counter screen (AID 1259241); also: nearly all actives have a fitted effect of over 40% in size
# Settings: VM7Luc4E2 (BG1) viability, CellTiter-Fluor protease, 22 h, 0.1 nM estradiol agonist added; series mostly up to 92.4 µM
# Description: National Center for Advancing Translational Sciences [NCATS]
# NIH Chemical Genomics Center [NCGC]
# U.S. Environmental Protection Agency [EPA]
# National Institutes of Environmental Health Sciences [NIEHS]
# National Toxicology Program [NTP]
# U.S. Food and Drug Administration [FDA]
# Estrogen receptor (ER), a member of the nuclear hormone receptor plays an important role in development, metabolic homeostasis and reproduction. Two subtypes of ER, ER-alpha and ER-beta, have similar expression patterns with some uniqueness in both types. Endocrine disrupting chemicals (EDCs) and their interactions with steroid hormone receptors like ER causes disruption of normal endocrine function. Therefore, it is important to understand the effect of environmental chemicals in ER signaling pathway. For identifying ER antagonists, VM7Luc4E2 cell line was used to screen against Tox21 compound libraries.
# VM7Luc4E2 cell line (provided by Denison MS, University of California) endogenously express full-length ER-alpha and is stably transfected with a plasmid containing four estrogen responsive elements (ERE) upstream of a luciferase reporter gene. The current screening for identification of ER-alpha inhibitors against Tox21 compound libraries used lower concentration (0.1 nM) of 17beta-Estradiol as a stimulator. The cytotoxicity of the Tox21 compound libraries against VM7Luc4E2 cell line was tested by measuring live-cell protease activity using CellTiter-Fluor assay in the same wells.
# Tox21 Assay Protocol Summary:
# VM7Luc4E2 cells were cultured in phenol red free assay medium containing 10% charcoal stripped FBS for 5 days prior to the assay. The cells were dispensed at 4,000 cells/well in 4 uL of assay medium into white wall/solid-bottom 1536-well plates (Corning Life Sciences, Corning, NY) using a Multidrop Combi (ThermoFisher Scientific, Waltham, MA) dispenser. After the assay plates were incubated at 37C and 5% CO2 for 24 hr, 23 nL of compounds dissolved in DMSO, positive controls or DMSO only was transferred to the assay plates by a Pintool station (Kalypsys, San Diego, CA). The transfer of compounds was followed by the addition of 1 uL of 0.1 nM (final concentration) agonist (17beta-Estradiol)/assay medium using a Flying Reagent Dispenser (FRD, Aurora Discovery, San Diego, CA). The plates were incubated at 37C and 5% CO2 for 22 hr. For cytotoxicity assay, 1 uL of CellTiter-Fluor reagent (Promega Corporation, Madison, WI) was added to each well using the FRD and after 30 min incubation at 37C and 5% CO2, The fluorescence intensity was measured using ViewLux plate reader (PerkinElmer, Shelton, CT).
row,SMILES,Potency
1,Nc1ccccc1C(=O)O,inactive
2,CC(NC(C)(C)C)C(=O)c1cccc(Cl)c1 (stereo not given),inactive
3,CN(C)[C@@H]1C(=O)C(C(N)=O)=C(O)[C@@]2(O)C(=O)C3=C(O)c4c(O)cccc4[C@@](C)(O)[C@H]3C[C@@H]12,inactive
4,Oc1ccccc1Cl,inactive
5,O=[N+]([O-])c1ccc([As](=O)(O)O)cc1,inactive
6,Clc1cccc(Cl)c1Cl,inactive
7,C=CC(N)=O,inactive
8,CCC(C)(CC)c1cc(NC(=O)c2c(OC)cccc2OC)on1,inactive
9,COC(=O)NS(=O)(=O)c1ccc(N)cc1,inactive
10,Nc1ccc(Oc2ccc(N)cc2)cc1,inactive
11,CN(C)N=O,inactive
12,CCN(CC)c1ccccc1,inactive
13,C1CC2OC2CC1C1CO1 (stereo not given),inactive
14,Nc1c(Cl)c(Cl)nc(C(=O)O)c1Cl,inactive
15,OC(O)C(Cl)(Cl)Cl,inactive
16,Cc1cc(-c2cc(C)c(N)c(C)c2)cc(C)c1N,inactive
17,CNC(=O)Oc1ccccc1OC(C)C,inactive
18,COP(N)(=O)SC (stereo not given),inactive
19,CC(Oc1ccc(Cl)cc1Cl)C(=O)O (stereo not given),inactive
20,c1ccc(OP(Oc2ccccc2)Oc2ccccc2)cc1,inactive

row,SMILES,Potency
1,c1ccc2c(c1)oc1ccccc12,inactive
2,O=c1ccc(=O)[nH][nH]1,inactive
3,CCNc1nc(NC(C)C)nc(SC)n1,inactive
4,CC(C)(C)OOC(=O)c1ccccc1,inactive
5,Cc1ccc(N)cc1Cl,inactive
6,CN(C)CCO,inactive
7,CC(C#N)CCC#N (stereo not given),inactive
8,Cc1[nH]c(=O)n(C(C)(C)C)c(=O)c1Cl,inactive
9,O=C(O)c1ccccn1,inactive
10,Cc1ccc(N)cc1N,inactive
11,O=c1n(Cl)c(=O)n(Cl)c(=O)n1Cl,inactive
12,CCN(CC)CCO,inactive
13,CCCCCCCCCl,inactive
14,CC1C=[C-]C=C1.[C-]#[O+].[C-]#[O+].[C-]#[O+].[Mn],inactive
15,ClCCBr,inactive
16,CCOP(=S)(OCC)Oc1cnc2ccccc2n1,inactive
17,CC(C)(Cl)Cl,inactive
18,CC(C)N1C(=O)c2ccccc2NS1(=O)=O,inactive
19,O=[N+]([O-])c1ccc(Oc2ccc(Cl)cc2Cl)cc1,inactive
20,CC(Br)C(=O)O (stereo not given),inactive

# Reference: PubChem BioAssay (Tox21)
